Results as given in PubChem BioAssay (NCATS).
Records with an inconclusive call do not appear. Activity calls are given as the source filed them. The call rests on the fitted dose curve; in most records, active means well fitted inhibition curve with a large enough effect; inconclusive means small, poorly fitted or top-dose-only effect; inactive means flat fitted curve, though single readings scatter.

target: Calcium and integrin-binding protein 1 (Homo sapiens) (UniProt Q99828); assay: Primary qHTS for Identification of Calcium Integrin Binding Protein 1 (CIB1) Competitor (AID 1508620); details: CIB1-GST / FITC-alphaIIb peptide fluorescence polarization; series mostly up to 114 µM; activity change, negative = inhibition: at the top concentration;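 further: GST tagged CIB1 binding a fluorescein labelled alphaIIb integrin peptide tracer; top concentration of the series differs between compounds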
How it was run: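 CIB1-GST (1 uM final) and compound incubated 15 min at room temperature before adding FITC-alphaIIb peptide tracer (100 nM final). Competition for binding read by fluorescence polarization (ex 480, em 540) after another 15 min at room temperature.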
On the % scale 0 is the no-effect control and ±100 the full control effect.

Sequence of Calcium and integrin-binding protein 1 (Homo sapiens) (Q99828 whole entry, looked up): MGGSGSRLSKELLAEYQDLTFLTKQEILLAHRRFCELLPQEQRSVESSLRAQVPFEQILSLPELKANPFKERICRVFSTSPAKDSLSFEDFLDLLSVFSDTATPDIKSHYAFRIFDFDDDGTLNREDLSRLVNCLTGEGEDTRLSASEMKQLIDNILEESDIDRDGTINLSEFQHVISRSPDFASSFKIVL

SMILES | activity change, negative = inhibition
CCOC(=O)c1cccc(NS(=O)(=O)c2ccc(NC(=O)Cc3ccc(Cl)c(Cl)c3)cc2)c1 | 0.405% (inactive)
COc1ccc(N2C[C@]34C=C[C@H](O3)C(C(=O)O)C4C2=O)cc1 (stereo not given in full) | -3.16% (inactive)
c1cncc(-c2ccc3ncnc(NCc4cccs4)c3c2)c1 | -3.17% (inactive)
CC(C)c1ccccc1-c1nc(NCc2ccc(-c3cccnc3)cc2)c2occc2n1 | -0.709% (inactive)
CC(=O)Nc1sc2c(c1-c1nc3ccccc3s1)CCN(C(C)C)C2 | -1.14% (inactive)
O=C(Nc1ccc(Cl)c([N+](=O)[O-])c1)Nc1nnc(C2CCCCC2)s1 | -0.73% (inactive)
O=C(Nc1nnc(-c2ccncc2)s1)Nc1cccc2ccccc12 | 6.38% (inactive)
N#Cc1cc(NC(=O)Nc2nnc(-c3ccncc3)s2)ccc1-c1ccc[nH]1 | -3.1% (inactive)
Cn1cncc1CNc1ncnc2ccc(-c3ccc4c(c3)OCO4)cc12 | -12.2% (inactive)
Fc1cc(Nc2nc(-c3ccncc3)nc3ccccc23)ccc1-c1cccc(OC(F)F)c1 | 2.76% (inactive)
O=C(O)c1ccc(-c2cccc(-c3nn4c(=O)cc(N5CCNCC5)nc4s3)c2)cc1 | 1.37% (inactive)
FC(F)(F)c1ccccc1-c1nc(NCC#Cc2cccnc2)c2ccccc2n1 | -7.09% (inactive)
Cc1cc(-c2nnc3n2CCCCC3)c(C)n1-c1ccc(C#N)cc1 | 5.4% (inactive)
CC(C)c1ccccc1-c1ncc(F)c(NCc2ccc(-c3cccnc3)s2)n1 | -0.0334% (inactive)
Cc1ccc(-c2nccc(=O)n2CC(=O)N(C)C(C)c2ccco2)cc1 (stereo not given) | -1.16% (inactive)
O=c1c2ccccc2nc2sc(NCc3ccccc3)nn12 | 10.8% (inactive)
c1cncc(-c2ccc(CNc3nc(N4CCCC4)nc4ccccc34)cc2)c1 | 14.6% (inactive)
COC(=O)c1c(NC(=O)COC(=O)c2ccc(Cl)cc2[N+](=O)[O-])sc2c1CCCCC2 | -0.0089% (inactive)
O=S1(=O)N=C(Sc2cccc3cccnc23)c2ccccc21 | -17% (inactive)
O=C(NCCCc1cnc[nH]1)NCCCN(Cc1ccc(Cl)c(Cl)c1)c1ccc(Br)cn1 | 13% (inactive)

SMILES | activity change, negative = inhibition
Cc1cccc([S+](=O)([O-])NC2CCN(C#N)CC2)c1 | -0.536% (inactive)
O=C(OCC#CCSc1nnc(-c2cccc3ncccc23)o1)c1ccc(F)cc1 | 4.08% (inactive)
CC(C)(C)OC(=O)N1CCN(c2ccc(NCc3ccc(-c4ccc(C#N)cc4)nc3)cc2)CC1 | 0.0168% (inactive)
CC(=O)NC(c1cc(F)c2cccnc2c1O)C1CC1 (stereo not given) | -16.1% (inactive)
CC(C)(C)OC(=O)Nc1ncnc2c1C(c1ccccc1)c1c(ccc3ccccc13)O2 (stereo not given) | 4.97% (inactive)
O=C1NS(=O)(=O)C(c2ccccc2)C1c1ccccc1 (stereo not given) | -3.72% (inactive)
O=C(O)c1ccc2c(c1)C(=O)N([C@H](Cc1c3ccccc3cc3ccccc13)C(=O)O)C2=O | -2.03% (inactive)
O=C(COc1ccccc1Br)NCCc1nc2ccccc2[nH]1 | 1.94% (inactive)
COc1cccc(C(=O)Nc2ccc(-c3nc4ccccc4[nH]3)cc2)c1 | 3.84% (inactive)
Cn1cccc1CN=C1NC2=C(C(=O)CCC2)C(c2[nH]ncc2Cl)N1 (stereo not given) | -1.84% (inactive)
Cc1ccc(OCCn2c(CCNC(=O)c3cccc4[nH]ccc34)nc3ccccc32)cc1 | 7.24% (inactive)
O=S(=O)(c1ccc2c(c1)OCCO2)N1CCN(S(=O)(=O)c2cccc(Cl)c2F)CC1 | -2.63% (inactive)
Cc1ccc(NS(=O)(=O)c2ccc3c(c2)CCC(=O)N3)cc1F | 3.19% (inactive)
O=C(CNC(=O)c1ccc(Cl)cc1)OC(C(=O)Nc1cc(C(F)(F)F)ccc1Cl)c1ccccc1 (stereo not given) | 4.17% (inactive)
Cc1cc(N[S+](=O)([O-])c2ccc(NC(=O)Cc3ccc(F)c(C)c3)cc2)no1 | -12.6% (inactive)
O=C(OCC#CCSc1nnc(-c2cccs2)o1)c1ccc(F)cc1 | 2.34% (inactive)
CC(=O)Nc1sc2c(c1-c1ccc3c(c1)OCCO3)CCNC2 | 3.07% (inactive)
Cc1cccc(S(=O)(=O)NC2CCN(C#N)C2)c1 (stereo not given) | 3.85% (inactive)
O=C(Nc1ccc2sccc2c1)Nc1nnc(-c2cccnc2)s1 | 4.16% (inactive)
O=c1c2ccccc2nc2sc(NCc3ccc(Cc4ccccc4)cc3)nn12 | 2.75% (inactive)
